Our source for the growth values is PubChem BioAssay (NCI).

About 83,000 compounds went through this panel and 20% of them were active in at least one assay; those are over-represented in the sample as a whole.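 48-hour exposure, single concentration, 96-well plates; percent growth endpoint where 0 means no net growth. Active: below 10.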 Values without a mark were called inactive. Activity calls are given as the source filed them.

The subject of this assay is HL-60(TB) leukemia. The experiment in a line: NCI-60 one-dose screen, 48 h (100 = growth as untreated, 0 = no growth, -100 = all killed). To be noted: 10 µM unless noted.
Regarding `N#Cc1c(N)sc(=S)c2c1CCCC2`, the growth was 97.6%.
On to `NS(=O)(=O)c1ccc(N2N=C(c3ccc(Br)cc3)CC2c2cn(-c3ccccc3)nc2-c2ccc(Cl)cc2)cc1` (stereo not given), for which the growth was 89.6%.
In the case of `Cn1c(=O)c(F)c(Nc2ccc(I)cc2F)c2c(=O)n(C[C@@H](O)CO)cnc21`, the growth is 15.8%.
Then `CN(C1c2ccccc2Oc2ccccc21)S(=O)(=O)c1cc(Cl)ccc1Cl`, with 15.7%.
Then `COc1cc(-c2cccc([N+](=O)[O-])c2)c(-c2nc(-c3ccccc3)c(-c3ccccc3)n2C2CC2)cc1OC`, with 9.63% (active); and `O=c1[nH]cnc2c1ccn2C1OC(CO)C(O)C1O` (stereo not given), with 34%; and `CSc1ccc(-c2ccccc(=O)c2O)cc1`, with -40.1% (active).
For `O=c1[nH]c(O)c(/C=C2/C=Nc3ccccc32)[nH]1`, the growth is 35.4%.
Then `Cc1cc(=O)oc2cc(OCc3nn4c(Nc5nc6ccccc6s5)c(-c5ccccc5)nc4s3)ccc12`, with 93.1%; and `CCN1C(=O)N(CC)C2C1NN=c1s/c(=C\c3ccc(OC)cc3)c(=O)n12` (stereo not given), with -45.9% (active).
Then `NC(=S)N/N=C(/CCN1CCCC1)CC(C1=C(O)C2=CCCCC2OC1=O)c1ccccc1` (stereo not given), with 72.9%.
In the case of `COc1ccc(-c2nc3sccn3c2-c2ccnc(NCCNS(=O)(=O)c3ccc(C(F)(F)F)cc3)n2)cc1`, the growth was 4.59% (active).
Then `Nc1nc(Br)nc2c1ncn2C1CC(O)C(CO)O1` (stereo not given), with 46%.
With `CC(CN(C)C)Oc1ccc(OC(C)CN(C)C)c2c1C(=O)c1ccccc1C2=O` (stereo not given), the growth is 39.2%.
With `COc1cc(/C=N\NC(=O)CN2CCN(c3cc4c(cc3F)c(=O)c(C(=O)N/N=C/c3cc(OC)c(OC)c(OC)c3)cn4C3CC3)CC2)cc(OC)c1OC`, the growth was -10.2% (active).
`CCN1C(=O)N(CC)C2C1NC(=S)N2/N=C/C=C/c1ccccc1` (stereo not given): the growth is -39.2% (active).
Then `CCCCCCCCCCCCCCCC[N+](C)(CCO)Cc1cnc[nH]1` (stereo not given), with -80.6% (active); and `COc1ccccc1C(=O)/C=C/c1ccccc1`, with 77%.
Then `Nc1ccc2c(c1)C1(CCC2)NC(=O)NC1=O` (stereo not given), with 93.1%.
On to `NS(=O)(=O)Oc1ccc(-c2sc3cc(O)ccc3c2C(=O)c2ccc(OCCN3CCCCC3)cc2)cc1`, for which the growth is 47.7%.
Then `Cc1ccc2c(C(C[N+](=O)[O-])c3ccccc3)c(-c3ccccc3)[nH]c2c1` (stereo not given), with -10.4% [9.5 µM] (active).
With `CCOC(=O)C/C(=N\Nc1cc(=O)[nH]c2ccc(C)cc12)C(=O)OCC`, the growth was 92%.
Then `Nc1cccc(-c2ccc(COc3ccc(CC4SC(=O)NC4=O)cc3)cc2)c1` (stereo not given), with 43.4%; and `COC(=O)CNc1nc(N(C)O)nc(N(C)O)n1`, with -7.42% (active).
On to `CN(C)S(=O)(=O)c1cccc(C(=O)Nc2nc(-c3ccc(F)c(F)c3)cs2)c1`, for which the growth is 61.1%.
Then `C=CCS(C)(=O)=O`, with 104%; and `COc1ccc(-c2cc(-c3ccccc3)nc(SCCCCCCC(=O)NO)n2)cc1`, with 8.06% (active); and `Cc1ccc(S(=O)(=O)N/N=C2\CC3CCC2C3)cc1` (stereo not given), with 98.5%.
Then `Cc1ccc(S(=O)(=O)N2CCc3ccc(O)c4c3C2Cc2cc(Cl)ccc2-4)cc1` (stereo not given), with 85.3%; and `CCN(CC)P(=O)(N(CC)CC)N(CCCSC/C=C(\C)CC/C=C(\C)CCC=C(C)C)CCCN1CCN(C)CC1`, with 83.3%.
For `CN(C)C/C=C/C(=O)Nc1cc2c(Nc3ccc(F)c(Cl)c3F)ncnc2cc1OCCOC(F)F`, the growth was 13.2%.
As for `O=Cc1cc2ccccc2nc1Nc1nccs1`, the growth was 99.5%.
Turning to `O=C1CSC(c2ccccc2Cl)N1c1nnc(-c2ccncc2)o1` (stereo not given), the growth is 95.2%.
In the case of `NN1CCOC(c2ccccc2)C1` (stereo not given), the growth was -22.4% (active).
Consider `O=c1[nH]nc(-c2ccc(Br)cc2)c2sc(NC(=S)Nc3ccc(Cl)cc3)nc12`, for which the growth was 94.2%.
Then `COCCn1cc(-c2nc(-c3cc4cccnc4[nH]3)cs2)c2cc(OC)ccc21`, with 55.5%; and `O=C(Nc1cccc(C2=NCCN2)c1)c1ccc(-c2ccc(C(=O)Nc3cccc(C4=NCCN4)c3)cc2)cc1`, with 16%; and `COC(=O)[C@]12CC[C@@H](C)[C@H](C)[C@@H]1C1=CC[C@@H]3[C@@]4(C)C[C@@H](OC(C)=O)[C@H](O)[C@@](C)(COC(C)=O)[C@@H]4[C@H](O)C[C@@]3(C)[C@]1(C)CC2`, with -41.6% (active).
Then `C=C1C(=O)O[C@H]2[C@H]1CC/C(COC(=O)c1ccccc1)=C\CC[C@@]1(C)O[C@@H]21`, with -59.5% (active); and `C/C=C(/C)n1cnc2c(Nc3ccccn3)nc(Cl)nc21`, with 107%.
